Source: PubChem BioAssay AID1159580 (chemical genetic matrix, 2015)
The whole screen tested about 5,500 compounds, of which about 2,000 (36%) were called active. Another 18% or so got no clear call; they are omitted. Cut-off read from the data, not from the text of the source: active = normalized growth mostly below about 0.91 (no sharp cut-off); inconclusive = no clear call, values can overlap the other calls; inactive = mostly above about 0.92. Some of the results follow.

Experiment: chemical genetic growth profiling, strain panel (AID 1159580);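 note: tested at 20 µM; growth read once vehicle control cultures reached saturation at 30 °C; 1 = growth at the plate median or of vehicle wells; lower values mean less growth of the strain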
Details: growth OD

Measured: normalized growth

CCC(C)C(=O)c1c(O)c(C)c2oc3c(C)c(O)c(C(=O)C(C)CC)c(O)c3c2c1O (stereo not drawn)
active: S. cerevisiae deletion strains, locus YDL185W, strain tfp1, active compounds read low 0.895 | S. cerevisiae deletion strains, locus YDR137W, strain rgp1, active compounds read low 0.813 | S. cerevisiae deletion strains, locus YGL086W, strain mad1, active compounds read low 1.12 [resistant] | S. cerevisiae deletion strains, locus YJL187C, strain SWE1 (second series), active compounds read low 0.767 | S. cerevisiae deletion strains, locus YKL085W, strain MDH1 (second series), active compounds read low 1.11 [resistant] | S. cerevisiae deletion strains, locus YKL085W, strain MDH1, active compounds read low 1.11 [resistant] | S. cerevisiae deletion strains, locus YLR039C, strain RIC1, active compounds read low 0.674 | S. cerevisiae deletion strains, locus YLR058C, strain SHM2, active compounds read low 0.866
inactive: S. cerevisiae deletion strains, locus YAL021C, strain ccr4, active compounds read low 0.972 | S. cerevisiae deletion strains, locus YAL026C, strain drs2, active compounds read low 0.982 | S. cerevisiae deletion strains, locus YAL030W, strain snc1, active compounds read low 0.983 | S. cerevisiae deletion strains, locus YBL061C, strain skt5, active compounds read low 0.98 | S. cerevisiae deletion strains, locus YBR009C, strain hhf1, active compounds read low 0.977 | S. cerevisiae deletion strains, locus YBR021W, strain FUR4, active compounds read low 1.05 | S. cerevisiae deletion strains, locus YBR023C, strain chs3, active compounds read low 0.971 | S. cerevisiae deletion strains, locus YBR171W, strain sec66, active compounds read low 0.995 | S. cerevisiae deletion strains, locus YBR229C, strain ROT2, active compounds read low 0.996 | S. cerevisiae deletion strains, locus YBR231C, strain swc5, active compounds read low 0.925 | S. cerevisiae deletion strains, locus YBR279W, strain paf1, active compounds read low 0.988 | S. cerevisiae deletion strains, locus YCL011C, strain gbp2, active compounds read low 0.98 | S. cerevisiae deletion strains, locus YCL016C, strain dcc1, active compounds read low 0.973 | S. cerevisiae deletion strains, locus YCL029C, strain bik1, active compounds read low 0.943 | S. cerevisiae deletion strains, locus YCL069W, strain vba3, active compounds read low 1 | S. cerevisiae deletion strains, locus YCR088W, strain abp1, active compounds read low 0.997 | S. cerevisiae deletion strains, locus YDL005C, strain med2, active compounds read low 0.979 | S. cerevisiae deletion strains, locus YDL035C, strain GPR1, active compounds read low 0.953 | S. cerevisiae deletion strains, locus YDL040C, strain nat1, active compounds read low 0.994 | S. cerevisiae deletion strains, locus YDL074C, strain BRE1, active compounds read low 0.949 | S. cerevisiae deletion strains, locus YDL101C, strain DUN1, active compounds read low 0.959 | S. cerevisiae deletion strains, locus YDL134C, strain PPH21, active compounds read low 0.977 | S. cerevisiae deletion strains, locus YDL192W, strain arf1, active compounds read low 0.976 | S. cerevisiae deletion strains, locus YDR001C, strain nth1, active compounds read low 1.01 | S. cerevisiae deletion strains, locus YDR069C, strain doa4, active compounds read low 0.919 | S. cerevisiae deletion strains, locus YDR101C, strain arx1, active compounds read low 0.987 | S. cerevisiae deletion strains, locus YDR150W, strain NUM1, active compounds read low 0.966 | S. cerevisiae deletion strains, locus YDR159W, strain sac3, active compounds read low 0.965 | S. cerevisiae deletion strains, locus YDR162C, strain NBP2, active compounds read low 0.997 | S. cerevisiae deletion strains, locus YDR195W, strain ref2 0.977 | S. cerevisiae deletion strains, locus YDR297W, strain sur2, active compounds read low 0.989 | S. cerevisiae deletion strains, locus YDR318W, strain mcm21, active compounds read low 0.967 | S. cerevisiae deletion strains, locus YDR334W, strain swr1, active compounds read low 1 | S. cerevisiae deletion strains, locus YDR335W, strain msn5, active compounds read low 0.997 | S. cerevisiae deletion strains, locus YDR388W, active compounds read low 0.961 | S. cerevisiae deletion strains, locus YDR392W, strain spt3, active compounds read low 0.921 | S. cerevisiae deletion strains, locus YDR502C, strain sam2, active compounds read low 0.935 | S. cerevisiae deletion strains, locus YEL003W, strain gim4, active compounds read low 0.983 | S. cerevisiae deletion strains, locus YEL037C, strain rad23, active compounds read low 1.01 | S. cerevisiae deletion strains, locus YEL061C, strain CIN8 (second series), active compounds read low 1 | S. cerevisiae deletion strains, locus YEL061C, strain CIN8, active compounds read low 0.97 | S. cerevisiae deletion strains, locus YER015W, strain faa2, active compounds read low 0.983 | S. cerevisiae deletion strains, locus YER016W, strain bim1, active compounds read low 0.996 | S. cerevisiae deletion strains, locus YER110C, active compounds read low 0.975 | S. cerevisiae deletion strains, locus YER111C, strain swi4, active compounds read low 0.984 | S. cerevisiae deletion strains, locus YER155C, strain BEM2 (second series), active compounds read low 0.934 | S. cerevisiae deletion strains, locus YER155C, strain BEM2, active compounds read low 1.02 | S. cerevisiae deletion strains, locus YER167W, strain BCK2, active compounds read low 0.956 | S. cerevisiae deletion strains, locus YFR010W, strain ubp6, active compounds read low 0.978 | S. cerevisiae deletion strains, locus YGL078C, strain dbp3, active compounds read low 0.987 | S. cerevisiae deletion strains, locus YGL167C, strain pmr1, active compounds read low 1 | S. cerevisiae deletion strains, locus YGL173C, strain kem1, active compounds read low 0.97 | S. cerevisiae deletion strains, locus YGL227W, strain vid30, active compounds read low 1 | S. cerevisiae deletion strains, locus YGL240W, strain doc1, active compounds read low 0.949 | S. cerevisiae deletion strains, locus YGL248W, strain PDE1, active compounds read low 0.984 | S. cerevisiae deletion strains, locus YGL253W, strain hxk2, active compounds read low 1 | S. cerevisiae deletion strains, locus YGR135W, strain pre9, active compounds read low 0.941 | S. cerevisiae deletion strains, locus YGR252W, strain gcn5, active compounds read low 1.09 | S. cerevisiae deletion strains, locus YHR013C, strain ard1, active compounds read low 0.969 | S. cerevisiae deletion strains, locus YHR027C, strain rpn1, active compounds read low 0.998 | S. cerevisiae deletion strains, locus YHR030C, strain SLT2, active compounds read low 0.964 | S. cerevisiae deletion strains, locus YHR079C, strain IRE1 (second series), active compounds read low 0.979 | S. cerevisiae deletion strains, locus YHR094C, strain hxt1, active compounds read low 0.999 | S. cerevisiae deletion strains, locus YHR129C, strain ARP1, active compounds read low 0.952 | S. cerevisiae deletion strains, locus YHR142W, strain chs7, active compounds read low 1.02 | S. cerevisiae deletion strains, locus YHR200W, strain rpn10, active compounds read low 0.988 | S. cerevisiae deletion strains, locus YIL066C, strain RNR3, active compounds read low 0.943 | S. cerevisiae deletion strains, locus YIL073C, strain SPO22, active compounds read low 1.01 | S. cerevisiae deletion strains, locus YIL125W, strain kgd1, active compounds read low 0.997 | S. cerevisiae deletion strains, locus YIR030C, strain dcg1, active compounds read low 0.978 | S. cerevisiae deletion strains, locus YJL092W, strain hpr5, active compounds read low 1 | S. cerevisiae deletion strains, locus YJL095W, strain BCK1 (second series), active compounds read low 0.985 | S. cerevisiae deletion strains, locus YJL095W, strain BCK1, active compounds read low 0.882 | S. cerevisiae deletion strains, locus YJL115W, strain asf1, active compounds read low 1.01 | S. cerevisiae deletion strains, locus YJL129C, strain trk1, active compounds read low 1.02 | S. cerevisiae deletion strains, locus YJL134W, strain LCB3, active compounds read low 0.978 | S. cerevisiae deletion strains, locus YJL154C, strain vps35, active compounds read low 1.01 | S. cerevisiae deletion strains, locus YJL164C, strain tpk1, active compounds read low 0.977 | S. cerevisiae deletion strains, locus YJL166W, strain qcr8, active compounds read low 0.983 | S. cerevisiae deletion strains, locus YJL168C, strain set2, active compounds read low 0.983 | S. cerevisiae deletion strains, locus YJL187C, strain SWE1, active compounds read low 0.983 | S. cerevisiae deletion strains, locus YJR043C, strain POL32, active compounds read low 0.936 | S. cerevisiae deletion strains, locus YJR075W, strain HOC1, active compounds read low 0.96 | S. cerevisiae deletion strains, locus YKL068W, active compounds read low 0.965 | S. cerevisiae deletion strains, locus YKL160W, strain elf1, active compounds read low 0.979 | S. cerevisiae deletion strains, locus YKR001C, strain vps1, active compounds read low 0.952 | S. cerevisiae deletion strains, locus YKR026C, strain gcn3, active compounds read low 1.01 | S. cerevisiae deletion strains, locus YKR091W, strain srl3, active compounds read low 0.992 | S. cerevisiae deletion strains, locus YLL001W, strain dnm1, active compounds read low 0.98 | S. cerevisiae deletion strains, locus YLL026W, active compounds read low 0.996 | S. cerevisiae deletion strains, locus YLL041C, strain sdh2, active compounds read low 1.01 | S. cerevisiae deletion strains, locus YLR027C, strain aat2, active compounds read low 0.965 | S. cerevisiae deletion strains, locus YLR102C, strain apc9, active compounds read low 0.98 | S. cerevisiae deletion strains, locus YLR221C, strain rsa3, active compounds read low 0.957 | S. cerevisiae deletion strains, locus YLR258W, strain gsy2, active compounds read low 0.971 | S. cerevisiae deletion strains, locus YLR262C, strain YPT6 (second series), active compounds read low 0.949 | S. cerevisiae deletion strains, locus YLR262C, strain YPT6, active compounds read low 0.773 | S. cerevisiae deletion strains, locus YLR268W, strain sec22, active compounds read low 0.904 | S. cerevisiae deletion strains, locus YLR320W, strain mms22, active compounds read low 0.954 | S. cerevisiae deletion strains, locus YLR330W, strain CHS5, active compounds read low 0.979 | S. cerevisiae deletion strains, locus YLR342W, strain FKS1 (second series), active compounds read low 0.92 | S. cerevisiae deletion strains, locus YLR342W, strain FKS1, active compounds read low 0.968 | S. cerevisiae deletion strains, locus YLR357W, strain rsc2, active compounds read low 0.957 | S. cerevisiae deletion strains, locus YLR370C, strain arc18, active compounds read low 0.983 | S. cerevisiae deletion strains, locus YLR371W, strain rom2, active compounds read low 0.973 | S. cerevisiae deletion strains, locus YLR384C, strain iki3, active compounds read low 0.975 | S. cerevisiae deletion strains, locus YLR418C, strain cdc73, active compounds read low 0.974 | S. cerevisiae deletion strains, locus YML016C, strain PPZ1, active compounds read low 0.974 | S. cerevisiae deletion strains, locus YML032C, strain rad52, active compounds read low 0.94 | S. cerevisiae deletion strains, locus YML120C, strain ndi1, active compounds read low 0.989 | S. cerevisiae deletion strains, locus YML124C, strain tub3, active compounds read low 0.992 | S. cerevisiae deletion strains, locus YMR058W, strain fet3, active compounds read low 0.986 | S. cerevisiae deletion strains, locus YMR078C, strain ctf18, active compounds read low 0.989 | S. cerevisiae deletion strains, locus YMR125W, strain sto1, active compounds read low 0.969 | S. cerevisiae deletion strains, locus YMR129W, active compounds read low 0.981 | S. cerevisiae deletion strains, locus YMR205C, strain PFK2, active compounds read low 0.967 | S. cerevisiae deletion strains, locus YMR223W, strain ubp8, active compounds read low 0.957 | S. cerevisiae deletion strains, locus YMR231W, strain pep5, active compounds read low 0.993 | S. cerevisiae deletion strains, locus YMR263W, strain SAP30, active compounds read low 0.975 | S. cerevisiae deletion strains, locus YMR307W, strain GAS1, active compounds read low 1.09 | S. cerevisiae deletion strains, locus YNL067W, strain RPL9B, active compounds read low 0.964 | S. cerevisiae deletion strains, locus YNL071W, strain lat1, active compounds read low 1 | S. cerevisiae deletion strains, locus YNL153C, strain GIM3, active compounds read low 0.928 | S. cerevisiae deletion strains, locus YNL209W, strain ssb2, active compounds read low 0.982 | S. cerevisiae deletion strains, locus YNL233W, strain BNI4, active compounds read low 0.993 | S. cerevisiae deletion strains, locus YNL248C, strain rpa49, active compounds read low 0.91 | S. cerevisiae deletion strains, locus YNL250W, strain rad50, active compounds read low 0.966 | S. cerevisiae deletion strains, locus YNL271C, strain bni1, active compounds read low 0.987 | S. cerevisiae deletion strains, locus YNL298W, strain CLA4, active compounds read low 0.972 | S. cerevisiae deletion strains, locus YNL307C, strain MCK1, active compounds read low 0.982 | S. cerevisiae deletion strains, locus YNL322C, strain KRE1 (second series), active compounds read low 0.978 | S. cerevisiae deletion strains, locus YNR049C, strain mso1, active compounds read low 0.994 | S. cerevisiae deletion strains, locus YNR052C, strain pop2, active compounds read low 0.966 | S. cerevisiae deletion strains, locus YOL012C, strain htz1 0.792 | S. cerevisiae deletion strains, locus YOL147C, strain pex11, active compounds read low 0.986 | S. cerevisiae deletion strains, locus YOR001W, strain rrp6, active compounds read low 0.954 | S. cerevisiae deletion strains, locus YOR061W, strain CKA2, active compounds read low 0.932 | S. cerevisiae deletion strains, locus YOR069W, strain VPS5, active compounds read low 0.977 | S. cerevisiae deletion strains, locus YOR070C, strain gyp1, active compounds read low 0.966 | S. cerevisiae deletion strains, locus YOR080W, strain dia2, active compounds read low 0.978 | S. cerevisiae deletion strains, locus YOR083W, strain WHI5, active compounds read low 1 | S. cerevisiae deletion strains, locus YOR106W, strain vam3, active compounds read low 0.973 | S. cerevisiae deletion strains, locus YOR136W, strain idh2, active compounds read low 0.986 | S. cerevisiae deletion strains, locus YOR144C, strain elg1, active compounds read low 0.992 | S. cerevisiae deletion strains, locus YOR184W, strain ser1, active compounds read low 0.977 | S. cerevisiae deletion strains, locus YOR265W, strain rbl2, active compounds read low 0.981 | S. cerevisiae deletion strains, locus YOR270C, strain vph1, active compounds read low 0.921 | S. cerevisiae deletion strains, locus YOR290C, strain snf2, active compounds read low 0.967 | S. cerevisiae deletion strains, locus YOR316C, strain cot1, active compounds read low 0.974 | S. cerevisiae deletion strains, locus YPL051W, strain arl3, active compounds read low 0.923 | S. cerevisiae deletion strains, locus YPL078C, strain atp4, active compounds read low 0.992 | S. cerevisiae deletion strains, locus YPL106C, strain sse1, active compounds read low 0.966 | S. cerevisiae deletion strains, locus YPL240C, strain hsp82, active compounds read low 0.995 | S. cerevisiae deletion strains, locus YPL241C, strain CIN2, active compounds read low 0.995 | S. cerevisiae deletion strains, locus YPR119W, strain clb2, active compounds read low 0.99 | S. cerevisiae deletion strains, locus YPR141C, strain kar3, active compounds read low 0.967 | S. cerevisiae deletion strains, locus YPR163C, strain tif3, active compounds read low 0.994 | S. cerevisiae deletion strains, locus YPR167C, strain met16, active compounds read low 0.976 | S. cerevisiae deletion strains, strain wtn01, active compounds read low 0.969 | S. cerevisiae strains, strain wild type, active compounds read low 0.965
